Screening data: PubChem BioAssay, National Center for Advancing Translational Sciences (NCATS)
Rows were chosen to be rich in hits. Some 6% of all compounds tested hit in one or more screens of this group.
CRE Fsk mod: Cell signaling CRE-BLA (Fsk stim). CHO CRE-bla reporter (cAMP response element driving beta-lactamase), forskolin EC10, beta-lactamase ratio. Potency, µM (titrated, usually from 38.2 µM), most hits filed as activators. actives 2.5% (n = 71,000); active = well fitted activation curve with a large enough effect in the signal ratio, with a control signal flat, not every such curve was filed as active; inconclusive = small, poorly fitted or top-dose-only effect, or effect the other way, or a change in a side signal; the % refers to the signal ratio
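Beta-lactamase reporter under a cAMP responsive element in CHO cells; compounds tested in titration series against EC10 NKH 477, 3 h at 37 °C. Read-out: CCF4 FRET ratio 460nm/530nm (excitation 405nm) giving %Activity, fitted to AC50.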
HEK293 cAMP ctrl: qHTS Assay for Agonists of the Thyroid Stimulating Hormone Receptor: Activators of Intracellular cAMP Concentrations in Parental HEK 293 | AID 938, 2007 | actives 2.5% (n = 73,000) | parental HEK293 CNG cAMP sensor, membrane potential fluorescence | Potency, µM (highest dose often 57.1 µM), most hits filed as activators; also: nearly all actives have a fitted effect of over 55% in size
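Counterscreen for endogenous-receptor signalling: CNG-channel HEK 293 cells report cAMP rise by membrane depolarization. After 60 min dye equilibration with 100 uM RO 20-1724, compounds incubated 30 min before bottom-read fluorescence at 590 nm.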
TSHR ag: qHTS Assay for Agonists of the Thyroid Stimulating Hormone Receptor; Thyrotropin receptor (Homo sapiens), P16473; HEK293-CNG-TSHR cells (CNG channel as cAMP sensor), membrane potential dye, cAMP; Potency, µM (titrated, usually from 57.1 µM), hits mostly activators; actives 0.48% (n = 73,000); AID 926, 2007; active = well fitted activation curve with a large enough effect in the main read-out, with a control signal flat, not every such curve was filed as active; inconclusive = small, poorly fitted or top-dose-only effect, or a change in a side signal; inactive = no such curve, though single readings can be large or run the other way; reference of the percent scale not stated here;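 also: the control signal comes from parental cells without the receptor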
Target sequence (P16473 whole entry, looked up): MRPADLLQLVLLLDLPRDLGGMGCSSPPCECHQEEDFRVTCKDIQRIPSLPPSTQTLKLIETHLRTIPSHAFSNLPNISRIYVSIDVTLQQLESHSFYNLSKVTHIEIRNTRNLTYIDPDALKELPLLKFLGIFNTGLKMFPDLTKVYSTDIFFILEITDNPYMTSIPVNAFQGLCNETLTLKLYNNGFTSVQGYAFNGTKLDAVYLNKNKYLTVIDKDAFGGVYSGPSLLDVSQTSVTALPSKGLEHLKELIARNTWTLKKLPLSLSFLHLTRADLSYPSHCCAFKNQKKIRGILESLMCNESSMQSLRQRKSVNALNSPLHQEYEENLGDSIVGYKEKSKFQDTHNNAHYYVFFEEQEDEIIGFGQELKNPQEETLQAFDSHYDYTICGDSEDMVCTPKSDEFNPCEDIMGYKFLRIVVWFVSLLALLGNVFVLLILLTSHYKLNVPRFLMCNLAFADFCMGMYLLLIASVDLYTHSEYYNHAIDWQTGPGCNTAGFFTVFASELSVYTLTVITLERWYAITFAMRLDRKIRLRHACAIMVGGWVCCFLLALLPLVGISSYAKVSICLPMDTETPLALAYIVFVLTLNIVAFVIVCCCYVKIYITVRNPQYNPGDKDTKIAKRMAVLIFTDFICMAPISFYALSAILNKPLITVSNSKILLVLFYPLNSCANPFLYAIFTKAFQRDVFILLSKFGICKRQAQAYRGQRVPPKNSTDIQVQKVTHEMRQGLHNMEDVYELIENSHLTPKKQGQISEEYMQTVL
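HEK 293 cells stably expressing TSHR and a modified CNG channel, with CNG-only parental cells as counterscreen, were preloaded 60 min at room temperature with membrane potential dye containing 100 uM RO 20-1724. Compound exposure was 30 min, and depolarization was read as fluorescence at 590 nm.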
ERK AVP block: qHTS Assay for Inhibitors of the ERK Signaling Pathway using a Homogeneous Screening Assay; actives 0.99% (n = 72,000); Potency, µM (highest dose often 57.5 µM), hits mostly inhibitors; HEK293-V1b, vasopressin-stimulated pERK AlphaScreen; also: nearly all actives have a fitted effect of over 55% in size
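V1b-HEK293 cells; cpd 30 min 37C; 25 nM vasopressin 5 min; lyse 10 min; AlphaScreen beads 5 hr RT. Normalized to DMSO basal and 25 nM vasopressin; AC50 by Hill fit.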
Hits are given with their value; – = inactive; ? = inconclusive; · = no result shown; [ ] = remark or other dose. Unless noted, calls follow the shape of the dose curve; as a rule, active = well fitted curve in the direction sought with a large enough effect; inconclusive = small, poorly fitted or top-dose-only effect, or another doubt; inactive = no such curve, though single readings can be large; an effect the other way counts as inactive or inconclusive.

SMILES	CRE Fsk mod	HEK293 cAMP ctrl	TSHR ag	ERK AVP block
CCNc1ncc2nc(C)c(=O)n(C)c2n1	?	–	·	?
COc1c(-c2coc3cc4c(cc3c2=O)CC(O)C(C)(C)O4)ccc2c1C=CC(C)(C)O2 (centres undefined)	·	·	·	3.2µM
CCOc1ccccc1Nc1nc2ccccc2n2cnnc12	?	–	–	–
Cc1nnc(SCC2=C(C(=O)O)N3C(=O)C(NC(=O)Cn4cnnn4)[C@@H]3SC2)s1 (some centres undefined)	·	·	·	–
COC(=O)c1c(NC(=O)CN2CCN(Cc3ccc4c(c3)OCO4)CC2)sc(C)c1C	?	1.6µM	?	–
COc1ccccc1NC(=O)CSc1ncn[nH]1	–	?	?	–
COC(=O)[C@@]1(Cc2ccc(OC)cc2)[C@H]2c3cc(C(=O)N(C)C)n(Cc4cc(F)c(F)c(F)c4)c3C[C@H]2CN1C(=O)c1ccccc1	–	4µM	?	–
CCOC(=O)CSC1=C(C#N)C(c2ccccc2)C(C(C)=O)=C(C)N1 (centres undefined)	–	–	–	–
COc1cc(C(=O)NCCc2nc3ccccc3n2C)cc(OC)c1OC	6.3µM	–	–[11.4 µM]	–
COC(=O)[C@@H]1CC[C@H](C)[C@@H](c2ccc(C)cc2)N1C(=O)c1ccc(/C=N\O[C@@H]2O[C@H](COC(C)=O)[C@H](OC(C)=O)[C@H](OC(C)=O)[C@H]2OC(C)=O)cc1	·	–[11.4 µM]	–[11.4 µM]	–[11.5 µM]
Cc1nc(C)c(-c2csc(Nc3cccnc3)n2)s1	10µM	–	–	–
N#Cc1cccc(-c2nccc(NCc3cccnc3)n2)c1	?	–	–	16µM
COc1cc2c(cc1OC)C(=O)Cc1ccc3c(c1CN(C)CC2)OCO3	?	–	–	–
Cc1nc2ccccc2c2oc(C(=O)NCCN3CCN(C)CC3)cc12	?	–	–	–
N#Cc1nc(COc2ccccc2)oc1N1CCC(Cc2ccccc2)CC1	?	?	?	–
Cc1cc(N)n2ncc(-c3ccccc3)c2n1	–	–	?	25.1µM
COC(=O)Cc1c(C)c2ccc(OCC(=O)N3CCOCC3)cc2oc1=O	–	–	–	–
O=C(Nc1nc(-c2ccccn2)cs1)c1ccc(S(=O)(=O)N2CCCCC2)cc1	–	–	–[11.4 µM]	25µM
COC(=O)[C@@]1(Cc2ccccc2)[C@H]2c3cc(C(=O)N(C)C)n(Cc4ccc(O)c(OC)c4)c3C[C@H]2CN1C(=O)c1ccccc1	?	25µM	?	–
O=S(=O)(Nc1cccnc1)c1ccc(C2CCCCC2)cc1	?	25µM	?	–
COc1cc(C(c2sc3nc(C)nn3c2O)N2CCN(c3ccccc3)CC2)cc(OC)c1OC (centres undefined)	2µM	?	?	·
CC(C)=CCC/C(C)=C/CO/N=C1/C[C@@H](O)[C@@H](O)[C@@H]2[C@@H]3C(=O)N(Cc4ccccc4)C(=O)[C@H]3CC[C@H]12	·	–[11.4 µM]	·	–[11.5 µM]
COC(=O)c1ccccc1NC(=O)CSc1nnc(-c2ccoc2C)n1C	–	?	?	–
CC(C)(C)c1c2c(c(C(C)(C)C)c3c1OCN(Cc1ccccc1)C3)OCN(Cc1ccccc1)C2	–[7.6 µM]	–[11.4 µM]	–[11.4 µM]	–[11.5 µM]
CC(C)(C)NC[C@H](O)c1cc(O)cc(O)c1	–	15.8µM	?	–
SMILES	CRE Fsk mod	HEK293 cAMP ctrl	TSHR ag	ERK AVP block
COc1ccc(CNc2oc(-c3cccc4ccccc34)nc2C#N)cc1	10µM	–	–	–
CCN(C(=O)CSc1nc2nc(C)cc(C)n2n1)c1cccc(C)c1	?	–	–	–
COc1ccc(N2CCn3c2nc2c3c(=O)n(CCCc3ccccc3)c(=O)n2C)c(OC)c1	–	–	–	13µM
CCN(CC)CC[n+]1ccc2c(C)c3[nH]c4ccccc4c3c(C)c2c1	–[7.6 µM]	–[11.4 µM]	–[11.4 µM]	–[11.5 µM]
CCOC(=O)c1[nH]c(C)c(C(=O)OCCN2C(=O)c3ccccc3C2=O)c1C	2.5µM	–	–	–
O=C(CSc1nc(Nc2ccccc2)nc(N2CCOCC2)n1)Nc1ccc2c(c1)OCCO2	6.3µM	–	25µM	–
CC1(C)Cc2c(sc3c2c(=N)n(Cc2ccco2)c(=O)n3Cc2ccc(F)cc2)CO1	4µM	?	?	–
COc1cccc(-c2nccc(NCc3ccc(OC)cc3OC)n2)c1	–	?	?	–
CCn1cc(C(=O)NCc2ccc(C)o2)c2cc(OC)c(OC)cc2c1=O	2.5µM	–	–[11.4 µM]	–
CCCCn1c(SCc2nnc(-c3ccccc3)o2)nc2c1c(=O)n(C)c(=O)n2C	–	25µM	?	?
COc1cccc(Cn2c(=O)c(C)nc3cnc(N(C)C)nc32)c1	13µM	?	?	–
CCCCn1c(SCC(=O)OC)nc2c1c(=O)n(C)c(=O)n2C	?	–	–	16µM
O=C(CSc1ncnc2c1oc1ccccc12)Nc1cccc(Cl)c1	?	?	?	–
Cc1ccc2nc(NC(=O)CNS(=O)(=O)c3ccc(Br)s3)sc2c1	?	–	–	–
CC(C)(CCc1nc2ccccc2[nH]1)C(=O)O	–[7.6 µM]	–[11.4 µM]	–[11.4 µM]	–[11.5 µM]
CC(C)(C)c1cc(C(F)(F)F)nc(SCCCNC(=O)c2ccco2)n1	?	–	25µM	–
CCN(CC)c1nc(C#N)nc(N(CC)CC)n1	10µM	?	?	–
Cc1csc(NC(=O)CNS(=O)(=O)c2cccs2)n1	–	–	–	–
O=C(O)COc1ccc2occ(C(=O)c3ccccc3)c2c1	–	–	–	–
COC(=O)c1c(NC(=O)c2ccco2)sc(C(=O)Nc2ccc(F)cc2)c1C	–	25µM	?	–
COc1cccc(-c2cncnc2NCc2ccccc2)c1	–	?	?	20µM
OCC(CO)(CO)N=Cc1cc(Br)ccc1O	–	–	–	–
Cc1cccc2cc(CN(CC3CCCO3)C(=O)c3cccnc3)c3nnnn3c12 (centres undefined)	4µM	–	–	–
CCc1nc(Nc2ccc(N3CCN(C(C)=O)CC3)cc2)c2oc3ccccc3c2n1	1.3µM	–	–	32µM
Cc1onc(-c2ccccc2)c1-c1ccc(S(N)(=O)=O)cc1	·	·	·	–
SMILES	CRE Fsk mod	HEK293 cAMP ctrl	TSHR ag	ERK AVP block
Cc1cccc2sc(NC(=O)CNS(=O)(=O)c3ccc(Br)s3)nc12	?	–	–	20µM
COC(=O)c1c(NC(=O)c2ccco2)sc(C)c1C	10µM	–	·	–
CCCC/C=C/C(NC(=O)c1ccccc1)c1ccccc1 (centres undefined)	–	?	?	–
CC(=O)C(Sc1nn(C)c(=S)s1)C(=O)Nc1ccccc1 (centres undefined)	–	20µM	?	–
CCCCCCCCCCCCC/C=C\[C@H](O)[C@H](N)CO	–	–	–	·
C[C@@H]1CN2[C@H](c3ccc(Br)cc3)[C@H](C)CC[C@H]2C(=O)O1	·	?	?	–[11.5 µM]
Cc1cccc(Cl)c1NC[C@H](O)CN1CCN(C)CC1	?	–[11.4 µM]	–[11.4 µM]	–[11.5 µM]
COc1ncc2nc(CCc3ccccc3)c(=O)n(Cc3cccs3)c2n1	13µM	10µM	?	–
O=S(=O)(c1ccc(Oc2ccc(Br)cc2F)nc1)N1CCCCC1	–	25µM	?	–
COc1ccc(OC)c(Nc2cc(-c3ccccc3)nc(N)n2)c1	?	?	?	10µM
C/C=C/c1ccc(OCCCCN2C(=O)NC(C)(C)C2=O)c(OC)c1	?	–	–	20µM
